Consider 89 compounds from PubChem BioAssay AID463173 (ICCB-Longwood Screening Facility, Harvard Medical School, 2010).

The structures appear in SMILES notation. The whole screen tested about 52,000 compounds, of which about 4,300 (8.3%) were called active. The list comes from a sample in which actives are over-represented; it also holds similar structures and randomly drawn compounds. Values without a mark were called inactive. Rule as the data show it: active = survival mostly below about 52% (no sharp cut-off); inactive = mostly above about 56%.

The test system of the experiment is DeltatarO mutant. Put plainly: S. aureus survival, RN4220 and DeltatarO strains – OD600, teichoic acid synthesis inhibitors, primary screen (AID 463173). The note with it: S. aureus RN4220 wild type/DeltatarO growth, OD600, 18 h, hits give low values, screened at 18.75 µg/mL (by protocol).
In the case of `Cc1cc(Oc2nc3ccccn3c(=O)c2/C=C(\C#N)c2nc3ccccc3s2)ccc1Cl`, the survival was 63%.
Then `COc1ccc(S(=O)(=O)NCCc2csc3nc(-c4ccccc4)nn23)cc1OC`, with 72%.
Then `CCSc1nn(CC(=O)Nc2cccc(CC)c2)c(N)c1S(=O)(=O)c1ccccc1`, with 101%.
The value for `Cc1cc(O)c(C(=O)c2cnc3c(c2)COc2ccccc2-3)cc1Cl` was 76%; that for `COc1ccccc1N1CCN(c2cc(N3CCCC3)nc(C)n2)CC1` was 98%.
Take `COc1ccc(CCNC(=O)c2ccc3nc(CCc4ccccc4)oc3c2)cc1OC`: the survival was 37% (active).
As for `COc1ccc(CNS(=O)(=O)c2ccc(C(=O)N(C)C)s2)cc1`, the survival is 66%.
`O=C(NCc1ccc(Cl)cc1)c1ccc(Cn2c(=O)c3cccn3c3cccnc32)cc1`: the survival was 49%.
The value for `Cc1ccc(CNc2ccc(-c3nc(-c4ccncc4)no3)cc2[N+](=O)[O-])cc1` was 39% (active).
The value for `COc1ccc(N2CCN(c3nc(-c4ccccc4F)nc4ccccc34)CC2)cc1` was 88%; that for `Cc1ccc(NC(=O)C(=O)NCCc2sc(-c3ccc(Cl)cc3)nc2C)cc1C` was 104%; that for `Cc1cc(C(=O)Nc2cccc(OC(C)C)c2)c(C)o1` was 105%.
The value for `COc1ccccc1CNC(=O)c1ccc2c(c1)sc1nc(-c3ccc(F)cc3)cn12` was 63%; that for `Cc1ccc(C(=O)OCc2cc(=O)n3nc(-c4cccs4)sc3n2)cc1` was 95%.
Regarding `CCOC(=O)c1cnc2c(C)c(Cl)ccc2c1Nc1ccc(C)cc1C`, the survival is 142%.
The value for `CCOC(=O)c1cc2c(=O)n3ccccc3nc2n(CC(C)C)c1=NC(=O)COc1ccc(Cl)cc1` was 136%.
The value for `CCOC(=O)c1ccc(NC(=O)c2csnn2)cc1` was 104%.
The value for `COc1ccc(N2CCN(C(=O)c3oc4ccccc4c3NC(=O)c3ccccc3OC)CC2)cc1` was 131%.
Consider `CC(=O)N1CCN(C2=NC(=O)C(=C3CCCCC3)S2)CC1`, for which the survival is 75%.
For the compound `COc1cc(OC)c(Nc2nc3ccccc3nc2-n2nc(C)cc2C)cc1Cl`, the survival was 97%.
The value for `COc1ccc(/C=C/c2nc(C#N)c(N3CCCCC3)o2)cc1OC` was 76%; that for `COc1cc(C(=O)NC(c2ccc(Cl)cc2)c2cc(Cl)c3cccnc3c2O)cc(OC)c1OC` (centres undefined) was 85%; that for `CCOC(=O)c1cc2c(=O)n3ccccc3nc2n(CC2CCCO2)c1=NC(=O)c1cccc(C)c1` (centres undefined) was 29% (active).
The value for `CCSc1nc(-c2ccc(Cl)cc2)nc2c1Cc1c(CO)cnc(C)c1O2` was 39% (active); that for `Cc1cccc(NC(=O)CSc2nnc3[nH]c(=O)cc(-c4ccccc4)n23)c1C` was 116%; that for `O=C(NC1CCCC1)c1ccc(CSc2nc3ccncc3n2Cc2cccc(F)c2)cc1` was 60%.
The value for `CCOc1ccc(NC(=O)C(=O)NCCc2csc3nc(-c4ccccc4F)nn23)cc1` was -1% (active); that for `CCS(=O)(=O)c1c(Nc2cc(C)ccc2C)sc(C(=O)c2ccccc2)c1N` was 90%; that for `Cc1cccc(NC(=O)CSc2nc(=O)n(Cc3ccccn3)c3c2CCC3)c1C` was 85%.
As for `Cc1ccc(NC(=O)Cn2c(=O)oc3cc(S(=O)(=O)N4CCCCCC4)ccc32)cc1Cl`, the survival was 93%.
Regarding `COc1cc(C2c3c(-c4cc(C)ccc4O)n[nH]c3C(=O)N2Cc2cccnc2)cc(OC)c1OC` (centres undefined), the survival was 83%.
`Cc1cccc(-c2noc(CNC(=O)c3ccco3)n2)c1`: the survival was 83%.
Then `COc1ccc(-c2cc(-c3ccc(F)cc3)nc3c2COc2ccc(F)cc2-3)cc1`, with 65%.
For the compound `O=C(NC1CCCCC1)c1ccc(Cn2c(SCc3cccc(F)c3)nc3cccnc32)cc1`, the survival is 81%.
The value for `CCc1ccccc1NC(=O)Cn1c(=O)ccc2cc(S(=O)(=O)N3CCCC3)ccc21` was 46% (active).
The value for `COc1cc(OC)c(C2Nc3ccccc3-c3nnc(SCc4ccccc4)nc3O2)cc1OC` (centres undefined) was 54%; that for `COc1ccccc1CNS(=O)(=O)c1cc(Br)cc2c1N(C(=O)C1CC1)CC2` was 58%.
Take `Cc1ccc(-c2noc(-c3ccc(NCC4CCCO4)c([N+](=O)[O-])c3)n2)cc1` (centres undefined): the survival was 74%.
The value for `Cc1ccc(Cn2cnc3nc4c(cc3c2=O)CCCC4)cc1` was 81%; that for `O=C(NCCCc1ccccc1)c1nn(-c2ccccc2)nc1CO` was 77%.
Then `Cc1ccc2cc(CN(C(=O)c3cccc(Cl)c3)c3ccccc3)c(=O)[nH]c2c1`, with 74%; and `CC(Oc1ccc(Br)cc1)C(=O)N(Cc1nc(-c2ccccc2)no1)C(C)C` (centres undefined), with 97%; and `CC1=Nc2cc(C(=O)NCc3ccccc3Cl)ccc2Sc2c(C)ccc(C)c21`, with 79%.
Then `COc1ccc(-c2nc(C)c(CCNC(=O)c3c(F)cccc3F)s2)cc1`, with 84%.
`COc1ccc(CNC(=O)c2nc(S(=O)(=O)Cc3ccccc3)ncc2Cl)cc1`: the survival was 18% (active).
Then `CC1Cc2cc(S(=O)(=O)CCC(=O)Nc3ccc(OC(F)(F)F)cc3)ccc2N1C(=O)C1CC1` (centres undefined), with 85%.
The value for `O=C(NC1CCCC1)C1CCCN(S(=O)(=O)c2ccc(-n3cnnn3)cc2)C1` (centres undefined) was 72%; that for `CCOc1cccc2sc(NC(=O)c3ccc(S(=O)(=O)N4CCCCC4)cc3)nc12` was 94%.
On to `Cc1ccc(NC(=O)CSc2nc3ccccc3nc2Cc2ccccc2)c(Cl)c1`, for which the survival was 99%.
As to `Cc1ccc(OCCSc2nc3ccccc3n2CC(=O)N2CCOCC2)cc1C`, the survival is 53%.
Consider `Cc1c(C(=O)Nc2ccccc2F)sc2nc3n(c(=O)c12)CCC3`, for which the survival is 87%.
Then `Cn1c(=O)c2c(nc(Oc3ccccc3)n2Cc2c(Cl)cccc2Cl)n(C)c1=O`, with 84%; and `COC(=O)c1sccc1S(=O)(=O)N(CC(=O)Nc1cccc(C)c1C)c1ccc(C)c(C)c1`, with 89%; and `COc1ccc(CN(CCC(c2ccc3c(c2)OCO3)c2ccccc2OC)C(C)=O)cc1` (centres undefined), with 19% (active).
Then `CCOC(=O)c1ccc(N2C(=O)c3n[nH]c(-c4ccco4)c3C2c2cccc(F)c2)cc1` (centres undefined), with 12% (active); and `c1ccc(CN2CCCN(c3nc4c(c(NCCN5CCOCC5)n3)CCCC4)CC2)cc1`, with 103%.
Then `COc1ccc(-n2ccnc(NCc3cccs3)c2=O)cc1`, with 20% (active).
In the case of `COCc1[nH]nc2c1C(c1ccc(F)c(F)c1)C(C#N)=C(N)O2` (centres undefined), the survival is 74%.
The value for `O=C(CCc1ccccc1)NCc1ccco1` was 88%.
The value for `O=S(=O)(c1cc(Br)c(Br)s1)N1CCN(c2ccccc2)CC1` was 72%; that for `COc1ccc(Cn2c(CCC(=O)Nc3ccc(Br)c(C)c3)nc3cccnc32)cc1` was 71%.
Then `Cc1cccc(-c2nc(CN3CCCC(C(=O)NCc4ccc(Cl)cc4)C3)c(C)o2)c1` (centres undefined), with 18% (active); and `CN1CCN(Cc2c(O)ccc3cc(-c4ccccc4)c(=O)oc23)CC1`, with 105%.
Turning to `Cc1ccc(-n2ncc3c(N4CCN(C)CC4)ncnc32)cc1`, the survival was 81%.
The value for `Clc1ccc(C(c2ccccc2)c2c[nH]c3ccccc23)s1` (centres undefined) was -3% (active); that for `CCc1cccc(C)c1NC(=O)Cn1nc(C)c2nn(-c3ccc(Cl)cc3)c(C)c2c1=O` was 124%; that for `Cc1ccc(-n2nc(C(=O)NC(C)C)c(=O)n(C)c2=O)cc1` was 78%.
Then `CN(C)c1ccc(CNS(=O)(=O)c2csc(C(N)=O)c2)cc1`, with 60%.
Then `O=C(CN(c1ccc2c(c1)OCCO2)S(=O)(=O)c1ccccc1)NC1CC1`, with 75%.
`COc1cccc(C(=O)Nc2nc3ccc(S(=O)(=O)N4CCCC4)cc3s2)c1`: the survival is 79%.
`CCn1ccc2cc(S(=O)(=O)N3CCC(C(=O)NCc4ccc(OC(C)C)cc4)CC3)ccc21`: the survival is 95%.
Then `CCOC(=O)c1c(NC(=O)c2cc(-c3cccc(Cl)c3)on2)sc(C)c1C`, with 56% (active); and `CCOc1ccc(NC(=O)Cn2c(CCC(=O)O)ccc2-c2ccc(C)cc2)cc1`, with 65%; and `CCCn1ccc2c(OCC(=O)Nc3ccccc3OCC)cccc2c1=O`, with 102%.
On to `CN(C)c1ccc(CNC(=O)CN(C)S(=O)(=O)c2ccc3c(c2)c(=O)n(C)c(=O)n3C)cc1`, for which the survival was 97%.
On to `Cn1c2ccccc2c2nnc(SCC(N)=O)nc21`, for which the survival is 76%.
Then `CC1CCN(c2nc3ccc(C(=O)NC(C)C)cc3s2)CC1`, with 74%; and `COc1ccc(-n2nc3cc(C)c(NC(=O)c4ccc(-c5ccc(Br)cc5)o4)cc3n2)cc1`, with 37% (active); and `CC(C)CCNC(=O)c1cnc2sc(N3CCCCCC3)nn2c1=O`, with 78%.
In the case of `CCOCCCNC(=O)CCC(=O)NNc1nc2ccccc2c2nc(-c3ccccc3)nn12`, the survival was 83%.
Regarding `Cc1cc(C)c2oc(-c3cccc(NC(=O)COc4ccccc4Cl)c3C)nc2c1`, the survival was 42% (active).
The value for `Cc1ccc2oc(=O)c3cnn(CC(=O)Nc4cccc(C(F)(F)F)c4)c3c2c1` was 87%.
Take `CSc1ccc(CCNC(=O)c2csc3c2CCCCC3)cc1`: the survival was 63%.
The value for `COc1ccc(NC(=O)c2ccco2)cc1NC(=O)c1cccc(C)c1OC` was 37% (active); that for `COc1ccc(OC)c2sc(N3CCN(C(=O)C(C)(C)C)CC3)nc12` was 89%; that for `CCCOc1ccc(-c2cccc(NS(=O)(=O)c3cc(OC)ccc3OC)c2)nn1` was 99%.
The value for `CCN(Cc1ccccc1)C(=O)Cn1c(=O)n(-c2cccc(C)c2)c(=O)c2c1c1cc(OC)ccc1n2C` was 59%.
Then `Cc1cc(C)c2oc(-c3cccc(NC(=O)c4ccco4)c3)nc2c1`, with 87%; and `COc1ccc(CNC(=O)C2CCN(c3nnc(-n4cccc4CNc4ccc(C)cc4)s3)CC2)c(OC)c1`, with 70%.
